# Source: PubChem
# The list is not random: actives were taken first. Their share in the collection is about 4%.
# KKLEB cytotox: CF airway cell cytotoxicity counter-screen. KKLEB CF airway cells viability, ATPlite luminescence, overnight; active compounds read low; cells stimulated with P. aeruginosa culture filtrate. activity change (cytotoxicity), % at 5 µM. actives 0.36% (n = 360,000);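 active means corrected activity change at or below -50% at 5 µM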
# CF NFkB block: blocks PAF-induced NF-kB reporter in cystic fibrosis cells | KKLEB NF-kB-GFP reporter, GFP fluorescence overnight | inhibition, % at 5 µM | actives 0.86% (n = 360,000) | AID 588850;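 active means at least 50% inhibition at 5 µM, scaled per plate between neutral and stimulator controls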;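 further: PAF is a Pseudomonas aeruginosa culture filtrate used as stimulus; plate controls were PAF-stimulated DMSO wells for no effect and unstimulated DMSO wells for full effect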
# Peg3 prom inh: reduces Peg3 promoter-driven luciferase expression in HeLa; HeLa PEG-Prom luciferase reporter, luminescence, overnight; inhibition, % at 20 µM; actives 1.7% (n = 360,000); AID 588405;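 active means inhibition of at least 50% at 20 µM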
# TROY NFkB inh: TROY signaling inhibition | actives 0.98% (n = 360,000) | AID 1347056 | inhibition, % at 10 µM | Q293 LMP1-TROYcd NF-kB luciferase reporter, 4 h;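 active means compounds whose plate-normalised and pattern-corrected inhibition of the luciferase reporter signal at the single screening dose is 50% or more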
# HIF-2a inh: blocks HIF-2a reporter activity; inhibition, % at 18.8 µM; actives 0.72% (n = 360,000); 786-0 RCC cells HIF-2a reporter, luciferase luminescence, overnight; AID 624352;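 active means inhibition of the luminescence signal of 40% or more relative to plate controls, in a single-dose primary screen at 18.75 µM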
# TWEAK-Fn14 inh: inhibitors of TWEAK-Fn14 interaction signaling; actives 2% (n = 360,000); TWEAK-stimulated Fn14 reporter cells, luciferase luminescence, 8 h; inhibition, % at 10 µM; in the data active means inhibition above about 50%
# Mdm2-MdmX confirm: confirmation of inhibitors of human Mdm2/MdmX interaction, set 2; actives 99% (n = 740); shares compounds with HIF-2a inh; AID 504601; inhibition, % at 8 µM; SaOS-2 split-luciferase Mdm2/MdmX complementation, luminescence;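 active means mean inhibition of the luminescence signal across two replicates at or above 26 percent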
# Target sequence (O15151 whole entry, looked up): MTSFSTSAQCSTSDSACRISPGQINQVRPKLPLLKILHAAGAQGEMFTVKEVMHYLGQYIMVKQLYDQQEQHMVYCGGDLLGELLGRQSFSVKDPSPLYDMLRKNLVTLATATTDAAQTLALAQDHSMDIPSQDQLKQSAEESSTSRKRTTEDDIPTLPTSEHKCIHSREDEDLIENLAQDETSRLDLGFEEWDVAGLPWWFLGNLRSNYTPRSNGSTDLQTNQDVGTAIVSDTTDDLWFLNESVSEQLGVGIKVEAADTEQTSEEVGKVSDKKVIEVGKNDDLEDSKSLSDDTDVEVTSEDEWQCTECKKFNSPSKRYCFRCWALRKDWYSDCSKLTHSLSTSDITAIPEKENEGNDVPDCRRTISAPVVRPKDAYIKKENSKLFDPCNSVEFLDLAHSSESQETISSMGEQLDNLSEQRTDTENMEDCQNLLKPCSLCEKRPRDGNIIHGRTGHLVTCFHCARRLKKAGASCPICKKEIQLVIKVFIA
# Target sequence (Q00987 whole entry, looked up): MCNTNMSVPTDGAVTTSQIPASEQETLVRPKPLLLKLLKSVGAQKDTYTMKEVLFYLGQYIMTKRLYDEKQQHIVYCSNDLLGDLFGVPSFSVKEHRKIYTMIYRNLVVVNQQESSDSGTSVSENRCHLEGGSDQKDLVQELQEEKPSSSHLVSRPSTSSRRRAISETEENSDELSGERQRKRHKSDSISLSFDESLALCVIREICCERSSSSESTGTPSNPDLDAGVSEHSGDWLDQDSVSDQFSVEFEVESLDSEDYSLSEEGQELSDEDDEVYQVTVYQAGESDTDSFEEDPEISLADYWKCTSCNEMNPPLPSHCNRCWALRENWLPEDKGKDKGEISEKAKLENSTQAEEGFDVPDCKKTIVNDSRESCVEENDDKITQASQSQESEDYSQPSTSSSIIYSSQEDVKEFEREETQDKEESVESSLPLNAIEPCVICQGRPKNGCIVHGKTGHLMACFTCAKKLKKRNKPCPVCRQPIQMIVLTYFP
# HIF-2a inh conf: confirmation of HIF-2a inhibitors | shares compounds with HIF-2a inh | inhibition, % at 18.8 µM | 786-0 RCC cells, HIF-2a luciferase reporter luminescence, overnight | actives 56% (n = 1,800);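 active means mean inhibition across four replicates of at least 40 percent at the single tested concentration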
# HIF-1a cs: HIF-1a inhibition counter-screen for HIF-2a hits | shares compounds with HIF-2a inh | MiaPaCa-2 HIF-1a luciferase reporter, desferoxamine, overnight | inhibition, % at 18.8 µM | actives 72% (n = 1,800) | AID 651589;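 active means mean inhibition of the reporter signal across four replicates at the single tested dose of 50% or more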
# An asterisk follows results filed as active; / = not tested or not shown.
SMILES,KKLEB cytotox,CF NFkB block,Peg3 prom inh,TROY NFkB inh,HIF-2a inh,TWEAK-Fn14 inh,HIF-2a inh conf,HIF-1a cs,others
CNc1ccc(Br)cc(C(=O)/C=C/c2cc(OC)ccc2OC)c1=O,-12,10,26,-22,43*,7,95*,88*,
CN(C)c1cccc(C(=O)NCc2ccc3c(c2)OCO3)c1,10,-15,-53,-44,-61,7,/,/,
COc1ccc(-c2oc3ccccc3c(=O)c2OC(C)=O)cc1,5,24,-117,-10,-51,20,/,/,Mdm2-MdmX confirm=93*
Cc1ccc(C)c(S(=O)(=O)N2CCN(C(=O)/C=C/c3ccco3)CC2)c1,0,21,-1,1,15,13,/,/,
O=C(CN1C(=O)NC2(CCc3ccccc32)C1=O)c1ccc(Cl)cc1 (configuration not stated),0,1,-5,-26,14,-7,/,/,
CCc1ccc2c(c1)NC(=O)C2(C)Cc1ccccc1Cl (configuration not stated),4,-7,24,16,7,6,/,/,
Oc1ccc2ccccc2c1/C=N/Nc1nnc(-c2ncc[nH]2)c2ccccc12,-6,7,46,6,-32,31,/,/,Mdm2-MdmX confirm=92*
O=C(NC(=S)Nc1ccccc1N1CCCC1)c1ccco1,-6,9,-18,36,76*,33,-8,7,
CCOC(=O)c1ccc(Nc2ccc(-c3ccc(OC)c(OC)c3)nn2)cc1,13,12,17,29,-4,-18,/,/,
COc1ccc(OC)c(NC(=O)c2cccc(N3C(=O)C4C5CCC(C5)C4C3=O)c2)c1 (configuration not stated),0,2,19,8,4,12,/,/,
Cc1cc(-n2c(SCC(=O)NCCC3=CCCCC3)nc3n[nH]c(C)c3c2=N)ccc1Cl,-8,22,45,2,17,-28,/,/,
C=CCSc1nc2ccccc2n1C(=O)/C=C/c1cc(OC)c(OC)c(OC)c1,-14,91*,98*,36,83*,57*,88*,106*,
COc1ccc(-c2csc(NC(=O)c3ccccc3F)n2)cc1,-3,-5,-160,-9,-223,7,/,/,
COc1ccc2cc(CNCCOCCOCCNCc3ccc4cc(OC)ccc4c3)ccc2c1,-31,31,109*,58*,88*,-68,5,27,
N#Cc1ccc(CSc2nnc(-c3c[nH]c4ccccc34)n2-c2ccccc2)cc1,3,0,19,16,47*,27,30,71*,
CCOC(=O)c1cccc(NC(=O)/C=C/c2ccc3c(c2)OCO3)c1,-2,-11,-98,51*,47*,70*,69*,38,
CCc1ccc(C(=O)CN2C(=O)NC3(CCCCCC3)C2=O)cc1,10,-5,-183,-82,-165,-36,/,/,
Cc1cc(C(=O)COC(=O)c2ccc3c(c2)OCO3)c(C)n1Cc1cccs1,1,-1,-291,-6,-196,21,/,/,
CCOc1cc(/C=N/NC(N)=O)cc(Br)c1OCC(=O)Nc1ccccc1C,-13,-10,42,2,40*,20,15,66*,
CCN1CCN(CCCNC(=O)c2ccc3c(c2)NC(=O)c2ccccc2S3)CC1,7,-3,1,-3,16,-6,/,/,
CC1Cc2ccccc2N1c1ncnc(N)c1[N+](=O)[O-] (configuration not stated),-17,85*,17,68*,35,93*,/,/,Mdm2-MdmX confirm=102*
CC(=O)Nc1sc(C)c(C)c1C(=O)OCC(=O)NCc1ccccc1,-3,-7,-12,-22,-19,-5,/,/,
Cn1c(/C=C/c2cccc([N+](=O)[O-])c2)c([N+](=O)[O-])c(=O)n(C)c1=O,5,46,32,22,45*,57*,38,57*,
CCC[C@@H](CNC)NC[C@H](Cc1ccccc1)NCCCCc1ccccc1,-16,5,99*,-21,-2,-41,/,/,Mdm2-MdmX confirm=103*
O=C(Cc1ccccc1)NC1CCCCC1,-5,13,-4,-13,9,-12,/,/,
SMILES,KKLEB cytotox,CF NFkB block,Peg3 prom inh,TROY NFkB inh,HIF-2a inh,TWEAK-Fn14 inh,HIF-2a inh conf,HIF-1a cs,others
Cc1cc2ncc(-c3ccccc3)nc2cc1C,-5,-24,-255,-19,-210,40,/,/,
COc1ccc(OCc2cccc(C(=O)NN)c2)cc1,3,2,-24,-55,61*,-30,70*,-121,
COc1ccccc1CNC(=O)[C@H](C)NC(=O)C1CCN(C(=O)[C@@H](N)CCSC)CC1,-18,-7,-3,-5,8,-17,/,/,
O=C1C(Cl)=C(N2CCN(Cc3ccccc3)CC2)C(=O)N1Cc1ccccc1,-8,10,44,17,40*,1,2,26,
O=C(Nc1cccc(C(F)(F)F)c1)c1csc([C@@H]2C[C@H](O)[C@@H](CO)O2)n1,-3,10,-4,-9,-6,2,/,/,
CC(SC#N)C(=O)C12CC3CC(CC(C3)C1)C2 (configuration not stated),-22,44,36,41,46*,72*,24,12,
COc1ccc(/C=C2\SC(=S)N(CCCC(=O)Nc3ccc(O)cc3)C2=O)cc1,5,-24,-42,17,45*,6,/,/,Mdm2-MdmX confirm=103*
CC1(C)CC(=O)c2c(O)cc(OCC(=O)Nc3ccc(S(N)(=O)=O)cc3)cc2O1,11,0,13,12,15,20,/,/,
Nc1ccn([C@@H]2O[C@H](CNCc3ccc(-c4cc(C(F)(F)F)ccc4Cl)o3)[C@@H](O)[C@H]2O)c(=O)n1,-8,28,8,-18,10,-17,/,/,
CCN1CSC(=S)N(Cc2ccc(OC)cc2)C1,5,-8,16,-20,67*,5,-1,42,
